Structures are written as SMILES. Several values for one entry are separate records, joined by “and”; a condition that tells them apart may be missing. Equal values may be shown once. Inconclusive results are not listed. A structure can be active in one record and inactive in another. Activity calls are given as the source filed them. How the source made its calls, unless noted: active means hit-call score of the fitted dose curve at least 0.9, where 1 is the maximum; inconclusive means response in the unintended direction; inactive means score below 0.9.

What is called AC50 is the concentration at which the activity in the assay is half-maximal.

Experiment [1] can be described thus: ACEA_ER_80hr: ACEA Biosciences xCELLigence Real-Time Cell Analysis on Estrogen Receptor Agonism for Proliferation (AID 2282667). Particulars: T47D proliferation, impedance (xCELLigence), 80 h. The method in brief: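 Real-time impedance growth kinetics of human T-47D breast cells read 80 h after dosing, gain-of-signal fitted relative to DMSO. Compounds: 1:4 serial series, top final concentration 100 uM, n = 2.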

A short description of experiment [2]: APR_HepG2_CellCycleArrest_24hr: Apredica 24-hour HepG2 Assay for Cell Cycle Arrest (AID 2282905; active means hit-call score of the fitted dose curve at least 0.9, where 1 is the maximum; inactive means score below 0.9;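 further: cell cycle arrest scored as ratio of 2N to 4N nuclear DNA content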). Particulars: imaging, actives raise or lower the signal. The method in brief:
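Step one: dose HepG2 with test compounds, 0.39–200 uM, 0.5% DMSO, 24 hr. Step two: fix, permeabilize, stain nuclei with Hoechst 33342. Step three: image six fields per well at 20x, quantify DNA content, fit bidirectionally relative to DMSO.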

Experiment [3] can be described thus: APR_HepG2_NuclearSize_24hr: Apredica 24-hour HepG2 Assay for Nuclear Size (AID 2282907; active means hit-call score of the fitted dose curve at least 0.9, where 1 is the maximum; inactive means score below 0.9). Particulars: high-content imaging, actives raise or lower the signal. The method in brief:
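After fixation and permeabilization, 24-hr-treated HepG2 cells were stained with Hoechst 33342 and imaged on an ArrayScan (20x). Doses spanned 0.39–200 uM in duplicate. Nuclear diameter changes in either direction were fitted relative to 0.5% DMSO controls.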

Experiment [4] in a line: APR_HepG2_CellLoss_24hr: Apredica 24-hour HepG2 Assay for Cell Loss (AID 2282908; active means hit-call score of the fitted dose curve at least 0.9, where 1 is the maximum; inactive means score below 0.9;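 further: fit in both directions so a hit may be cell loss or gain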). Particulars: high-content imaging. The method, then: APR_HepG2_24hr is a cell-based, multiplexed-readout assay that uses HepG2, a human liver cell line, with measurements taken at 24 hours after chemical dosing in a 384-well plate.APR_HepG2_CellLoss_24hr is one of 10 assay component(s) measured or calculated from the APR_HepG2_24hr assay. It is designed to make measurements of cell number, a form of viability reporter, as detected with fluorescence intensity signals by HCS Fluorescent Imaging technology.Data from the assay component APR_HepG2_CellLoss_24hr was analyzed into 1 assay endpoint. This assay endpoint, APR_HepG2_CellLoss_24hr, was analyzed with bidirectional fitting relative to DMSO as the negative control and baseline of activity. Using a type of viability reporter, measures of all nuclear dna for gain or loss-of-signal activity can be used to understand the viability at the cellular-level. Furthermore, this assay endpoint can be referred to as a secondary readout, because this assay has produced multiple assay endpoints where this one serves a viability function. To generalize the intended target to other relatable targets, this assay endpoint is annotated to the cell cycle intended target family, where the subfamily is proliferation.
Cells were treated with dimethyl sulfoxide (DMSO) as a solvent control at a final concentration of 0.5% v/v or with compounds in DMSO with a resulting final DMSO concentration of 0.5% v/v. Compound treatment was done at concentrations of 0.39, 0.78, 1.56, 3.12, 6.24, 12.5, 25, 50, 100, and 200 uM in duplicate on each plate. Cells were treated with compounds for 1, 24, or 72 hr. Carbonyl […] m-chloro-phenylhydrazone (CCCP) and taxol were used as positive controls for mitochondrial function and cytoskeletal stability, respectively; DMSO served as the negative control for this experiment. Cells were fixed by the direct addition of 50 uL formaldehyde in Hank's Balanced Salt Solution (HBSS) to a final concentration of 3.7%. After incubation in the fixation medium for 30 min at room temperature (293-298 K), cells were rinsed twice with HBSS and treated with cell permeabilization buffer (16 uL of 0.5% Triton X-100) for 10 min at room temperature (293-298 K) before labeling. For mitochondrial membrane potential and mitochondrial measurements, pre-fixed cells were incubated with 50 uL of MitoTracker Red CMXRos (Invitrogen) at a concentration of 250 nM for 30 min before fixation. In the remaining cases, post-fixed cells were labeled by incubation with a multiplexed mixture of primary antibodies in HBSS for 60 min at room temperature (293-298 K) to detect immunoreactivity of c-Jun (1:500), phospho-histone H3 (1:100), phospho-histone H2A.x (1:200), p53 (1:400), alpha-tubulin (1:200) and Hoechst 33342 (2 ug/mL). […]

A short description of experiment [5]: APR_HepG2_MicrotubuleCSK_24hr: Apredica 24-hour HepG2 Assay for Microtubule CSK Stabilty (AID 2282909; active means hit-call score of the fitted dose curve at least 0.9, where 1 is the maximum; inactive means score below 0.9). Particulars: HepG2 microtubule cytoskeleton imaging, actives raise or lower the signal. The method in brief:
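Microtubule stability is scored from tubulin immunofluorescence in fixed HepG2 cells imaged at 20x. Cells receive ten compound concentrations up to 200 uM for 24 h; taxol and DMSO serve as positive and negative controls.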

Experiment [6] can be described thus: APR_HepG2_MitoticArrest_24hr: Apredica 24-hour HepG2 Assay for Mitotic Arrest (AID 2282910; active means hit-call score of the fitted dose curve at least 0.9, where 1 is the maximum; inactive means score below 0.9). The conditions noted are these: high-content imaging, actives raise or lower the signal. The method in brief:
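HepG2, 24 hr dosing, 0.39–200 uM, 0.5% DMSO final. Formaldehyde-fixed, Triton-permeabilised, anti-phospho-histone H3 plus Hoechst. ArrayScan imaging at 20x; bidirectional fit vs DMSO baseline.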

Experiment [7] can be described thus: APR_HepG2_MitoMembPot_24hr: Apredica 24-hour HepG2 Assay for Mitochondrial Membrane Potential (AID 2282911; active means hit-call score of the fitted dose curve at least 0.9, where 1 is the maximum; inactive means score below 0.9). The conditions noted are these: imaging, actives raise or lower the signal. The method in brief:
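Mitochondrial membrane potential imaged via MitoTracker Red CMXRos (250 nM, 30 min pre-fixation) in fixed HepG2 cells with Hoechst nuclear identification. Ten concentrations 0.39–200 uM, 24 h treatment, 0.5% DMSO; CCCP as positive control.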

Experiment [8] in a line: APR_HepG2_MitoMass_24hr: Apredica 24-hour HepG2 Assay for Mitochondrial Mass (AID 2282912; active means hit-call score of the fitted dose curve at least 0.9, where 1 is the maximum; inactive means score below 0.9). Particulars: high-content imaging, actives raise or lower the signal. The method in brief:
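Readout: fluorescence of MitoTracker Red CMXRos (250 nM, added 30 min pre-fixation) in fixed HepG2 cells imaged by HCS. Exposure lasted 24 hr at 0.39–200 uM; increases and decreases were both fitted relative to DMSO.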

Experiment [9] is described as follows: APR_HepG2_p53Act_24hr: Apredica 24-hour HepG2 Assay for p53 Activation (AID 2282913; active means hit-call score of the fitted dose curve at least 0.9, where 1 is the maximum; inactive means score below 0.9;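 further: p53 protein immunofluorescence averaged per cell in HepG2 with Hoechst nuclei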). The conditions noted are these: high-content imaging, actives raise or lower the signal. The method in brief: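 Fluorescence imaging of formaldehyde-fixed HepG2 cells labelled for p53 and with Hoechst, 24 h after dosing (0.39–200 uM, duplicate wells, 0.5% v/v DMSO). Signal fitted in both directions relative to DMSO.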

A short description of experiment [10]: APR_HepG2_CellCycleArrest_72hr: Apredica 72-hour HepG2 Assay for Cell Cycle Arrest (AID 2282914; active means hit-call score of the fitted dose curve at least 0.9, where 1 is the maximum; inactive means score below 0.9). Particulars: high-content imaging, actives raise or lower the signal. The method in brief:
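Read-out: nuclear DNA content from Hoechst 33342 high-content imaging (20x, six fields/well) after 3.7% formaldehyde fixation, fitted bidirectionally against DMSO. Treatment was 72 h in HepG2, ten concentrations 0.39–200 uM, duplicate, 0.5% DMSO.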

Take `CCC(C)C1CCCCC1=O` (stereo not drawn): the molecule was classed as inactive in experiment [1]. Regarding `CC1(C)CC(N)CC(C)(CN)C1` (stereo not drawn), in [1], the result was inactive.

For `CC(=O)N(C)C`, the molecule was classed as inactive in [1]. For `CC1=CC[C@@H](C(C)(C)O)CC1`, the result in experiment [1] was inactive. On to `CC(CO)c1ccccc1` (stereo not drawn), for which, in [1], the call was inactive. On the same count and under the same terms, the value for `CCC(C)COC(=O)CC(C)C` (stereo not drawn) was “inactive”.

As for `CCC(C)(C)C1CCC(=O)CC1`, in experiment [1], the molecule was classed as inactive.

With `CC(O)CNCC(C)O` (stereo not drawn), in experiment [1], the AC50 was 13.1 µM (active). With `CCC(CC)CO`, in experiment [1], the molecule was called inactive. The same measure, in the same setting: under `CC(C)(C)c1ccc(S)cc1` stands “inactive”. On the same count and under the same terms, under `O=C(OCc1ccccc1)c1ccccc1O` stands “inactive”; under `CC(C)(O)C(=O)c1ccc(OCCO)cc1`, “inactive”.

`CC(C)N1C(=O)c2ccccc2C1=O`: in experiment [1], the molecule was called inactive.

In the case of `NS(=O)(=O)c1cc(C(=O)O)c(NCc2ccco2)cc1Cl`, the result in [1] was inactive.

For the molecule `Cc1ccncc1`, in [1], the result was inactive. For the molecule `CCC(C)(C)c1cc(O)c(C(C)(C)CC)cc1O`, the molecule was classed as inactive in experiment [1]. For `O=S1(=O)CC=CC1`, the molecule was called inactive in experiment [1]. Regarding `CC(=N[Si](C)(C)C)O[Si](C)(C)C`, the AC50 in experiment [1] is 0.0603 µM (active). Turning to `CC(C)Cc1ccccc1`, the molecule was called inactive in [1].

Consider `CCCC(O)C(CC)CO` (stereo not drawn), for which the result in experiment [1] was inactive.

Regarding `CC1(C)[C@H](C=C(Cl)Cl)[C@H]1C(=O)OCc1cccc(Oc2ccccc2)c1`, in experiment [1], the result was inactive.

In the case of `CC(C)(C)c1cc(CCC(=O)OCCSCCOC(=O)CCc2cc(C(C)(C)C)c(O)c(C(C)(C)C)c2)cc(C(C)(C)C)c1O`, the call in experiment [1] was inactive.

Consider `Cc1ccc(C(C)(C)O)cc1`, for which, in experiment [1], the call was inactive.

`COc1ccccc1NC(=O)CC(C)=O`: in [1], the AC50 is 10.3 µM (active). Regarding `COc1cc(OC)c2ccc(=O)oc2c1`, the call in experiment [1] was inactive. On the same count and under the same terms, under `CCCCCCCC1CCCC1=O` (stereo not drawn) stands “inactive”. The same measure, in the same setting: the value for `O=C(O)c1ccco1` was “inactive”. Same read-out and setting: the value for `C[C@H](CCC(=O)O)[C@H]1CC[C@H]2[C@@H]3CC[C@@H]4C[C@H](O)CC[C@]4(C)[C@H]3CC[C@]12C` was “inactive”; that for `CC(=O)C1C(=O)C=C(C)OC1=O` (stereo not drawn) was “inactive”; that for `CCCO[Si](OCCC)(OCCC)OCCC` was “inactive”. `O=C1CCCCCCCCCCCC(=O)OCCO1`: the molecule was classed as inactive in experiment [1]. Same read-out and setting: the value for `C[N+](C)(C)CCO` was “inactive”; that for `O=S(=O)(O)c1cc(O)c(O)c(S(=O)(=O)O)c1` was “inactive”. Still for that read-out and setting: the value for `O=C(C=Cc1ccccc1)OCCCc1ccccc1` was “inactive”; that for `C=C(F)C(=O)OC(C(F)(F)F)C(F)(F)F` was “inactive”. The same measure, in the same setting: under `CC1COC(=O)O1` (stereo not drawn) stands “inactive”; under `CCCCCCCCCCO[C@@H]1O[C@H](CO)[C@@H](O)[C@H](O)[C@H]1O`, “inactive”.

For the molecule `CCc1cccc(O)c1`, the molecule was classed as inactive in experiment [1].

As for `Nc1ccn([C@H]2CC[C@@H](CO)O2)c(=O)n1`, the molecule was called inactive in experiment [1]. On the same count and under the same terms, the value for `CCCCCCC(C)O` (stereo not drawn) was “inactive”; that for `C=C(C)C(=O)OCCN(C)C` was “inactive”. Take `CC/C(=C(\c1ccccc1)c1ccc(OCCN(C)C)cc1)c1ccccc1`: the result in [2], in experiment [3] and in [10] was inactive. Moreover, the AC50 was 14.5 µM (active) and 17.8 µM (active) in experiment [4]; 35.4 µM (active) and 44.5 µM (active) in [5]; 7.3 µM (active) and 6.94 µM (active) in [6]; 39.2 µM (active) and 24.9 µM (active) in [7]; 6.38 µM (active) and 7.4 µM (active) in [8]; 16.1 µM (active) and 11.3 µM (active) in experiment [9]. Moreover, the AC50 in experiment [10] is 29.4 µM (active). For `CC1(C)CC(=O)CC(C)(C)N1`, the outcome in experiment [1] was inactive.

As for `FC(F)(F)c1ccc(Cl)c(Cl)c1`, the outcome in experiment [1] was inactive.

The record behind these values is PubChem BioAssay (EPA / NIEHS).
